Inconclusive results are not listed. Active and inactive are the calls of the source. How the source made its calls, unless noted: active means hit-call score of the fitted dose curve at least 0.9, where 1 is the maximum; inactive means score below 0.9.
Legend:
[1] = read-out: Monokine induced gamma interferon (MIG), CXCL9 (gene 4283); test: BSK_3C_MIG: BioMAP Diversity Plus: 3C Assay for Monokine induced gamma interferon (MIG) Biomarker Activity (AID 2283021); conditions: primary human endothelial cells (HUVEC); actives raise or lower the signal;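 on AC50: MIG protein level measured by immunoassay in the treated endothelial cultures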
In short: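 Read-out is ELISA detection of MIG on human umbilical vein endothelial cells, taken 24 h after dosing. Gain or loss of signal was scored relative to DMSO controls using bidirectional curve fitting.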

[2] = molecular target: human Vitamin D Receptor (VDR), VDR (gene 7421) (UniProt P11473); test: ATG_VDR_TRANS: Attagene TRANS-FACTORIAL HepG2 Assay for human Vitamin D Receptor (VDR) (AID 2283022; active means hit-call score of the fitted dose curve at least 0.9, where 1 is the maximum)
Sequence of human Vitamin D Receptor (VDR), VDR (gene 7421) (P11473 whole entry, looked up, the tested form may be a part): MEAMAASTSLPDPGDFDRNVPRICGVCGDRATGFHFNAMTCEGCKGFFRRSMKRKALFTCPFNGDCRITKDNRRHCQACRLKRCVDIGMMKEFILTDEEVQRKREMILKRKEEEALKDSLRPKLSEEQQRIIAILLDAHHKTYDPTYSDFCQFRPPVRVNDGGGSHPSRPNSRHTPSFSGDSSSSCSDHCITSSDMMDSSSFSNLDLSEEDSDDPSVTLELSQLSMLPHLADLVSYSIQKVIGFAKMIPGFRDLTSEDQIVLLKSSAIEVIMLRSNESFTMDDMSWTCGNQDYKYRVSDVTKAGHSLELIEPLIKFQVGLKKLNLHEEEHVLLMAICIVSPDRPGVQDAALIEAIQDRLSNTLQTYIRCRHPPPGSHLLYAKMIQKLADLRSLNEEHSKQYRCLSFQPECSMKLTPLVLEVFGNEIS
In short: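 RT-PCR/capillary electrophoresis read-out of reporter mRNA induction in transiently transfected HepG2; 24 h dosing; chimeric NR-Gal4 (TRANS format); gain-of-signal fit against DMSO baseline.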

[3] = BSK_3C_SRB: Viability Assessment in the BioMAP Diversity Plus: 3C Assay (AID 2283023); conditions: primary human endothelial cells (HUVEC);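 further: fitted both ways against DMSO so a hit may be signal rise or drop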
In short: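 HUVEC, 24 h post-dose; 10% TCA fix, 0.1% SRB stain, A560 nm. Bidirectional curve fit vs DMSO negative control.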

[4] = read-out: Matrix Metallopeptidase 1 (MMP1), MMP1 (gene 4312); test: BSK_BE3C_MMP1: BioMAP Diversity Plus: BE3C Assay for Matrix Metallopeptidase 1 (MMP1) Biomarker Activity (AID 2283024); conditions: primary human bronchial epithelial cells; actives raise or lower the signal
In short: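 Human bronchial epithelial cells (BE3C system) exposed to compound for 24 h; MMP1 then quantified by ELISA. Activity was fitted in both directions relative to DMSO.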

[5] = BSK_3C_Vis: BioMAP Diversity Plus: 3C Assay for Morphology Visualization (AID 2283025); conditions: primary human endothelial cells (HUVEC);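 further: fitted both ways so gain or loss versus DMSO counts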;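 on AC50: light microscopy image of cell morphology used as background control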
In short: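 Chemicals were added to primary human umbilical vein endothelium, cells were incubated 24 h, and morphology was then visualized by light microscopy. Gain or loss of signal was fitted bidirectionally relative to DMSO.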

[6] = read-out: Pselectin, SELP (gene 6403); test: BSK_4H_Pselectin: BioMAP Diversity Plus: 4H Assay for Pselectin Biomarker Activity (AID 2283026); conditions: primary human endothelial cells (HUVEC); actives raise or lower the signal
In short: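 ELISA read-out of P-selectin on human umbilical vein endothelium after 24 h of dosing. Values derive from bidirectional fitting relative to DMSO. Parallel SRB protein staining flagged overt cytotoxicity.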

[7] = BSK_4H_SRB: Viability Assessment in the BioMAP Diversity Plus: 4H Assay (AID 2283027); conditions: primary human endothelial cells (HUVEC);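 further: cells exposed to compound for 24 h before staining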;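 on AC50: curves fitted both ways versus DMSO so AC50 may be loss or gain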
In short: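 Human umbilical vein endothelial cells were dosed with chemical and, after 24 h, fixed with 10% TCA, stained with 0.1% sulforhodamine B, and read at 560 nm to give total protein as a cytotoxicity measure. Bidirectional fitting relative to DMSO control.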

[8] = read-out: Thrombomodulin, THBD (gene 7056); test: BSK_3C_Thrombomodulin: BioMAP Diversity Plus: 3C Assay for Thrombomodulin Biomarker Activity (AID 2283029); conditions: primary human endothelial cells (HUVEC); actives raise or lower the signal
In short: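 Read-out is ELISA of thrombomodulin on human umbilical vein endothelium 24 h after chemical dosing. Gain or loss of signal is scored relative to DMSO. Overt cytotoxicity is checked in parallel cultures by sulforhodamine B staining.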

[9] = read-out: Urokinase-type plasminogen activator receptor (uPAR), PLAUR (gene 5329); test: BSK_4H_uPAR: BioMAP Diversity Plus: 4H Assay for Urokinase-type plasminogen activator receptor (uPAR) Biomarker Activity (AID 2283030); conditions: primary human endothelial cells (HUVEC); actives raise or lower the signal
In short: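 HUVEC, 24 h post-dose; uPAR by ELISA; bidirectional fit vs DMSO baseline.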

[10] = read-out: Vascular endothelial growth factor receptor 2 (Homo sapiens) (UniProt P35968); test: BSK_4H_VEGFRII: BioMAP Diversity Plus: 4H Assay for Vascular endothelial growth factor receptor 2 (VEGFR2) Biomarker Activity (AID 2283031); conditions: primary human endothelial cells (HUVEC); actives raise or lower the signal;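 on AC50: cell-surface VEGFR2 protein level quantified by ELISA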
In short: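 HUVEC (human primary), 4H system; 24 h post-dose; VEGFRII by ELISA; bidirectional curve fit vs DMSO baseline; gain or loss of signal scored.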

[11] = read-out: Human Leukocyte Antigen - DR isotype (HLADR), HLA-DRA (gene 3122); test: BSK_BE3C_HLADR: BioMAP Diversity Plus: BE3C Assay for Human Leukocyte Antigen - DR isotype (HLADR) Biomarker Activity (AID 2283032); conditions: primary human bronchial epithelial cells; actives raise or lower the signal
In short: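 ELISA read-out of HLA-DR on human lung bronchial epithelial primary cells, measured 24 h post-dosing. Both increases and decreases were scored relative to DMSO vehicle.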

[12] = read-out: Vascular cell adhesion molecule 1 (VCAM1), VCAM1 (gene 7412); test: BSK_4H_VCAM1: BioMAP Diversity Plus: 4H Assay for Vascular cell adhesion molecule 1 (VCAM1) Biomarker Activity (AID 2283033); conditions: primary human endothelial cells (HUVEC); actives raise or lower the signal;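 on outcome: cell-surface VCAM-1 protein measured by ELISA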
In short: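 ELISA read-out of VCAM-1 on human umbilical vein endothelium 24 hours after chemical dosing; gain or loss of signal was fitted relative to DMSO, with sulforhodamine B staining of parallel cultures flagging overt cytotoxicity.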

[13] = read-out: Interferon-gamma inducible Protein 10 (IP10), CXCL10 (gene 3627); test: BSK_BE3C_IP10: BioMAP Diversity Plus: BE3C Assay for Interferon-gamma inducible Protein 10 (IP10) Biomarker Activity (AID 2283034); conditions: primary human bronchial epithelial cells; actives raise or lower the signal
In short: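 Chemical is dosed onto human lung bronchial epithelial primary cells, cultures are incubated 24 h, and IP-10 is then quantified by ELISA. Gain or loss of signal is fitted in both directions relative to DMSO.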

[14] = read-out: Monokine induced gamma interferon (MIG), CXCL9 (gene 4283); test: BSK_BE3C_MIG: BioMAP Diversity Plus: BE3C Assay for Monokine induced gamma interferon (MIG) Biomarker Activity (AID 2283035); conditions: primary human bronchial epithelial cells; actives raise or lower the signal;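 on outcome: MIG protein measured by ELISA in BE3C cultures after 24 h of dosing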
In short: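 ELISA read-out of MIG in human lung bronchial epithelial primary cultures, 24 h post-dosing. Bidirectional curve fit vs DMSO baseline.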

[15] = read-out: Transforming growth factor beta 1 (TGFb1), TGFB1 (gene 7040); test: BSK_BE3C_TGFb1: BioMAP Diversity Plus: BE3C Assay for Transforming growth factor beta 1 (TGFb1) Biomarker Activity (AID 2283036;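 on outcome: TGF-b1 protein level measured by ELISA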); conditions: primary human bronchial epithelial cells; actives raise or lower the signal
In short: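 Primary human lung bronchial epithelial cells; compound exposure 24 h; TGF-b1 by ELISA; bidirectional fit, DMSO baseline. Parallel SRB total-protein staining for cytotoxicity.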

[16] = read-out: Plasminogen activator inhibitor-1 (PAI1), SERPINE1 (gene 5054); test: BSK_BE3C_PAI1: BioMAP Diversity Plus: BE3C Assay for Plasminogen activator inhibitor-1 (PAI1) Biomarker Activity (AID 2283037); conditions: primary human bronchial epithelial cells; actives raise or lower the signal
In short: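 Primary human lung bronchial epithelial cells; chemical dosing; 24 h; PAI-1 measured by ELISA; bidirectional fit referenced to DMSO as negative control.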

[17] = read-out: urokinase plasminogen activator (uPA), PLAU (gene 5328); test: BSK_BE3C_uPA: BioMAP Diversity Plus: BE3C Assay for urokinase plasminogen activator (uPA) Biomarker Activity (AID 2283038); conditions: primary human bronchial epithelial cells; actives raise or lower the signal;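 on outcome: uPA protein level quantified by ELISA in cell cultures; uPA read one day after compound addition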
In short: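 ELISA read-out of uPA in human lung primary bronchial epithelial cultures, 24 h post-dosing. Gain or loss of signal fitted bidirectionally relative to DMSO baseline; cytotoxicity checked in parallel cultures via SRB total protein stain.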

[18] = read-out: Urokinase-type plasminogen activator receptor (uPAR), PLAUR (gene 5329); test: BSK_BE3C_uPAR: BioMAP Diversity Plus: BE3C Assay for Urokinase-type plasminogen activator receptor (uPAR) Biomarker Activity (AID 2283039); conditions: primary human bronchial epithelial cells; actives raise or lower the signal;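 on outcome: uPAR protein level measured by ELISA on the cells; cells exposed to compound for one day before measurement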
In short: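 Human bronchial epithelial primary cells; chemical exposure 24 h; uPAR by ELISA; bidirectional fit vs DMSO control.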

[19] = read-out: Interleukin-6 (IL6), IL6 (gene 3569); test: BSK_CASM3C_IL6: BioMAP Diversity Plus: CASM3C Assay for Interleukin-6 (IL6) Biomarker Activity for (AID 2283040); conditions: primary human coronary artery smooth muscle cells; actives raise or lower the signal
[20] = BSK_BE3C_SRB: Viability Assessment in the BioMAP Diversity Plus: BE3C Assay (AID 2283028); conditions: primary human bronchial epithelial cells;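 further: fitted both ways so AC50 may mark signal gain or loss versus DMSO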
In short: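 Primary human bronchial epithelium; chemical dosing, 24 h; 10% TCA fix, 0.1% SRB stain, A560; bidirectional fit vs DMSO baseline.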

For `CC(C)c1ccc(CO)cc1`, the outcome [1] was “inactive”, the outcome [2] was “inactive” and the outcome [3] was “inactive”. The outcome [4] was “inactive”, the outcome [5] was “inactive” and the outcome [6] was “inactive”. The outcome [7] was “inactive”, the outcome [8] was “inactive” and the outcome [9] was “inactive”. The outcome [10] was “inactive”, the outcome [11] was “inactive” and the outcome [12] was “inactive”. For the same compound, the outcome [13] was “inactive”, the outcome [14] was “inactive” and the outcome [15] was “inactive”. The outcome [16] was “inactive”, the outcome [17] was “inactive” and the outcome [18] was “inactive”. For the same compound, the outcome [19] was “inactive”.

With `CC(C)(c1ccccc1)c1ccc(O)c(C(C)(C)c2ccccc2)c1` the AC50 [1] was 10.5 µM (active), the outcome [2] was “inactive” and the AC50 [3] was 8.56 µM (active). The AC50 [4] was 32.3 µM (active), the AC50 [5] was 5.31 µM (active) and the AC50 [6] was 6.57 µM (active). The AC50 [7] was 8.09 µM (active), the AC50 [20] was 25.6 µM (active) and the outcome [8] was “inactive”. For the same compound, the AC50 [9] was 9.78 µM (active), the AC50 [10] was 7.22 µM (active) and the AC50 [11] was 13.6 µM (active). For the same compound, the AC50 [12] was 8.48 µM (active), the AC50 [13] was 12 µM (active) and the AC50 [14] was 22.7 µM (active). The AC50 [15] was 16.8 µM (active), the AC50 [16] was 14.3 µM (active) and the AC50 [17] was 16.2 µM (active). For the same compound, the AC50 [18] was 29.3 µM (active) and the AC50 [19] was 26.4 µM (active).

In the case of `O=c1[nH]c(=O)[nH]c(=O)[nH]1`, the outcome [1] is reported as “inactive”, the outcome [2] is reported as “inactive” and the outcome [3] is reported as “inactive”. The outcome [4] was “inactive”, the outcome [5] was “inactive” and the outcome [6] was “inactive”. For the same compound, the outcome [7] was “inactive”, the outcome [8] was “inactive” and the outcome [9] was “inactive”. For the same compound, the outcome [10] was “inactive”, the outcome [11] was “inactive” and the outcome [12] was “inactive”. The outcome [13] was “inactive”, the outcome [14] was “inactive” and the outcome [15] was “inactive”. The outcome [16] was “inactive”, the outcome [17] was “inactive” and the outcome [18] was “inactive”. For the same compound, the outcome [19] was “inactive”.

For `O=C(O)C(Cl)(Cl)Cl`, the outcome [1] was “inactive”, the outcome [2] was “inactive” and the outcome [3] was “inactive”. The outcome [4] was “inactive”, the outcome [5] was “inactive” and the outcome [6] was “inactive”. The outcome [7] was “inactive”, the outcome [8] was “inactive” and the outcome [9] was “inactive”. The outcome [10] was “inactive”, the outcome [11] was “inactive” and the outcome [12] was “inactive”. The outcome [13] was “inactive”, the outcome [14] was “inactive” and the outcome [15] was “inactive”. The outcome [16] was “inactive”, the outcome [17] was “inactive” and the outcome [18] was “inactive”. The outcome [19] was “inactive”.

For `BrCCBr`, the outcome [1] was “inactive”, the outcome [2] was “inactive” and the outcome [3] was “inactive”. The outcome [4] was “inactive”, the outcome [5] was “inactive” and the outcome [6] was “inactive”. The outcome [7] was “inactive”, the outcome [8] was “inactive” and the outcome [9] was “inactive”. For the same compound, the outcome [10] was “inactive”, the outcome [11] was “inactive” and the outcome [12] was “inactive”. The outcome [13] was “inactive”, the outcome [14] was “inactive” and the outcome [15] was “inactive”. The outcome [16] was “inactive”, the outcome [17] was “inactive” and the outcome [18] was “inactive”. The outcome [19] was “inactive”.

In the case of `CCC(C)(C)c1ccc(O)c(C(C)(C)CC)c1`, the AC50 [1] is reported as 13.3 µM (active), the AC50 [2] is reported as 55 µM (active) and the AC50 [3] is reported as 7.65 µM (active). The AC50 [4] was 34.8 µM (active), the AC50 [5] was 6.71 µM (active) and the AC50 [6] was 7.72 µM (active). The AC50 [7] was 11.7 µM (active), the AC50 [20] was 28.8 µM (active) and the AC50 [8] was 34.5 µM (active). The AC50 [9] was 11.4 µM (active), the outcome [10] was “inactive” and the AC50 [11] was 25.2 µM (active). For the same compound, the AC50 [12] was 10.4 µM (active), the AC50 [13] was 19 µM (active) and the AC50 [14] was 36 µM (active). For the same compound, the AC50 [15] was 20 µM (active), the AC50 [16] was 31.4 µM (active) and the AC50 [17] was 32.4 µM (active). For the same compound, the AC50 [18] was 36.6 µM (active) and the AC50 [19] was 29.4 µM (active).

— PubChem BioAssay (EPA / NIEHS)
